In PubChem BioAssay (EPA / NIEHS):
Results filed as inconclusive are left out. Active and inactive are the calls of the source. Rule for the calls: active = hit-call score of the fitted dose curve at least 0.9, where 1 is the maximum; inconclusive = response in the unintended direction; inactive = score below 0.9.

Target: human RAR-related Orphan Receptor gamma (RORg), RORC (gene 6097) (UniProt P51449)
Assay: ATG_RORg_TRANS: Attagene TRANS-FACTORIAL HepG2 Assay for human RAR-related Orphan Receptor gamma (RORg) (AID 2283011)
Method: ATG_TRANS is a cell-based, multiplexed-readout assay that uses HepG2, a human liver cell line, with measurements taken at 24 hours after chemical dosing in a 24-well plate.ATG_RORg_TRANS is one of 30 assay component(s) measured or calculated from the ATG_TRANS assay. It is designed to make measurements of mRNA induction, a form of inducible reporter, as detected with fluorescence intensity signals by Reverse transcription polymerase chain reaction (RT-PCR) and Capillary electrophoresis technology.Data from the assay component ATG_RORg_TRANS was analyzed into 1 assay endpoint. This assay endpoint, ATG_RORg_TRANS, was analyzed in the positive analysis fitting direction relative to DMSO as the negative control and baseline of activity. Using a type of inducible reporter, measures of mRNA for gain-of-signal activity can be used to understand the reporter gene at the transcription factor-level as they relate to the gene RORC. Furthermore, this assay endpoint can be referred to as a primary readout, because this assay has produced multiple assay endpoints where this one serves a reporter gene function. To generalize the intended target to other relatable targets, this assay endpoint is annotated to the nuclear receptor intended target family, where the subfamily is orphan.
Human liver HepG2 cells are transiently transfected with multiple reporter transcription units (MRTUs) in 6-well plates using FuGene 6 reagent (Roche; 3 ml FuGene/1 mg DNA). The MRTU constructs are regulated by a cis-regulating element (promoter). […] A major difference between the CIS and TRANS system is that in CIS activities of endogenous TFs are measured, whereas the TRANS assay evaluates changes in activities of exogenous, chimeric NR-Gal4 proteins. […] At the end of 24 hour incubation, total RNA was isolated using TriZol reagent (Invitrogen). The isolated RNA is then reverse-transcribed using oligo(dT) primer and Mo-MLV reverse transcriptase (Invitrogen) with DNAse I (Ambion) treatment for 30 min. The one-tenth of the produced cDNA was amplified by PCR using Taq DNA polymerase (Invitrogen) and two reporter sequence-specific primers. The PCR products were fluorescently labeled by primer extension with 6-arboxyfluorescein (6-FAM) 5'-labeled reporter sequence-specific primer (2 min at 95 C, 20 s at 68 C and 10 min at 72 C) and these products were digested with 5U of HpaI (New England Biolabs) for 2h at 37 C. The fragments were purified using Qiaquick PCR columns (Qiagen), analyzed on an ABI 3130xL genetic analyzer (Applied Biosystems) with peak positions identified by using a set of X-rhodamine (ROX)-labeled MapMarker1000 molecular weight standards (BioVentures). The raw capillary electrophoresis data was processed using Attagraph software (Attagene).

Sequence of human RAR-related Orphan Receptor gamma (RORg), RORC (gene 6097) (P51449 whole entry, looked up): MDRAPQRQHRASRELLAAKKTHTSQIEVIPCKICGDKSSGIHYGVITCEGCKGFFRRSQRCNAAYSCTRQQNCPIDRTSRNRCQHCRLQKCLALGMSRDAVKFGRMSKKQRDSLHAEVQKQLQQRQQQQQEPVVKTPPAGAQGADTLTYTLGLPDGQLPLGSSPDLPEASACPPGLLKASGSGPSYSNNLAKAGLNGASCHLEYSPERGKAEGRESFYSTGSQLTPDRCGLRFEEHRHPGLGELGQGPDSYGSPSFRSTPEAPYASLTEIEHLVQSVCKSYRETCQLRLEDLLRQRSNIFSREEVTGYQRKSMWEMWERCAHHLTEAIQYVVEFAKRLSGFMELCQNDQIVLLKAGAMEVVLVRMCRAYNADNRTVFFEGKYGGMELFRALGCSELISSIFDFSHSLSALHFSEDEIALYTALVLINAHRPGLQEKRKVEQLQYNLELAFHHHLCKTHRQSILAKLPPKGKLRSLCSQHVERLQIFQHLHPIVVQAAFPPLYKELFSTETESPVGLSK

outcome, inactive:
C=CC(=O)OCCN(CC)CC
Oc1cccc2c(O)cccc12
CCC(C)c1ccccc1O (stereo not given)
CCCCCCCCCCCCCCCCCC[N+](C)(C)Cc1ccccc1
FC(F)(F)C(F)(F)C(F)(F)C(F)(F)I
CCOCCOCC
c1ccc2c(c1)CCC2
O=C(Nc1ccc(Cl)c(Cl)c1)c1cc(Cl)cc(Cl)c1O
CCCCN(C)C
FC(F)=C(F)C(F)(F)C(F)(F)C(F)(F)C(F)F
CC(C)(C)c1ccc(O)c(O)c1
CC(C)(C)C1CCCCC1O (stereo not given)
CCCCCCCC(OC)OC
OCC(F)(F)C(F)(F)C(F)(F)C(F)(F)C(F)(F)C(F)(F)C(F)(F)C(F)(F)C(F)(F)C(F)(F)C(F)(F)F
Brc1cc(Br)c(Oc2c(Br)cc(Br)c(Br)c2Br)cc1Br
C[C@]12CC[C@@H]3c4ccc(O)cc4CC[C@H]3[C@@H]1CC[C@@H]2OC(=O)CCC1CCCC1
Oc1c(Cl)cc(Cl)cc1Sc1cc(Cl)cc(Cl)c1O
CC(C)(c1ccc(Oc2ccc(N)cc2)cc1)c1ccc(Oc2ccc(N)cc2)cc1
c1cc2cccc3c4cccc5cccc(c(c1)c23)c54
CC1CCC(CO)CC1 (stereo not given)
NCc1cccc(CN)c1
CC(C)C=O
NCCN
CC(C)c1c(C(=O)Nc2ccccc2)c(-c2ccccc2)c(-c2ccc(F)cc2)n1CC[C@@H](O)C[C@@H](O)CC(=O)O
CCC(C)c1nccnc1OC (stereo not given)
C=CC(=O)OCCC(F)(F)C(F)(F)C(F)(F)C(F)(F)C(F)(F)C(F)(F)F
CC[N+](CC)(CC)Cc1ccccc1
COc1cccc(O)c1
O=C(c1cc(O)c(O)c(O)c1)c1ccc(O)c(O)c1O
C=CC(=O)OCC(CO)(COCC(COC(=O)C=C)(COC(=O)C=C)COC(=O)C=C)COC(=O)C=C
CCc1cccc(CC)c1NC(=O)C(=O)O
CC(=O)CC(C)C
O=C(OC(=O)C(F)(F)C(F)(F)F)C(F)(F)C(F)(F)F
NS(=O)(=O)O
O=C(O)CCC(F)(F)C(F)(F)C(F)(F)C(F)(F)C(F)(F)C(F)(F)F
C/C=C/C(=O)C1=C(C)CCCC1(C)C
O=P(O)(O)CCC(F)(F)C(F)(F)C(F)(F)C(F)(F)C(F)(F)C(F)(F)F
O=C1NS(=O)(=O)c2ccccc21
CCCCCCCCC1CCC(=O)O1 (stereo not given)
O=C(F)C(F)(F)C(F)(F)C(F)(F)C(=O)F
